Test results: PubChem BioAssay

Experiments:
[1] = test system: Human papillomavirus type 1a protein E7 (residues 44-93); test: HPV1a E7 fragment binders on microarrays, primary screen, biochemical, small-molecule microarray, residues 44-93, 635 nm fluorescence (AID 1108); settings: small-molecule microarray binding, fluorescence 635 nm; higher = more signal;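 further: E7 fragment applied at 1 µg/mL in TBST for 1 h at 4 C; score combines spot fluorescence with its signal to noise ratio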
[2] = modulators of HCV replicon luciferase signal, primary screen, HCV replication inhibitor project, Huh7 cells, luciferase reporter (AID 1109); settings: 48 h, higher = more signal;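 further: huh7 hepatoma cells harbouring a luciferase neomycin HCV replicon reporter; luciferase luminescence as measure of HCV replicon replication; test concentration not given here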
[3] = target: Left-right determination factor 2 (Homo sapiens) (UniProt O00292); test: LEFTY2 binders on small-molecule microarrays, primary screen, biochemical, small-molecule microarray, 635 nm fluorescence scan (AID 1110); settings: LEFTY2 binding, higher = more signal
[4] = target: Calmodulin-1 (Homo sapiens) (UniProt P0DP23); test: CALM1 binders on microarrays, EGTA buffer, profiling panel, biochemical, small-molecule microarray, Cy5-labelled CALM1 (AID 1111); settings: Cy5-CALM1 binding fluorescence, higher = more signal;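 further: labelled calmodulin applied in Tris saline Tween buffer holding calcium plus EGTA and DTT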
[5] = target: Calmodulin-1 (Homo sapiens) (UniProt P0DP23); test: calcium-bound CALM1 binders on microarrays, profiling panel, artefact control for SMM control-protein annotation, biochemical, small-molecule microarray, Cy5-labelled CALM1, plus calcium (AID 1112); settings: Cy5-CALM1 binding fluorescence, higher = more signal;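 further: score merges spot fluorescence with signal to noise from triplicate slides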
[6] = small-molecule microarray binders of probe aWnt5a, primary screen, biochemical, biotinylated probe, 635/667 nm fluorescence (AID 1113); settings: higher = more signal;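 further: score merges 667 nm fluorescence intensity with signal-to-noise per printed feature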
[7] = small-molecule microarray binders of probe aShh, primary screen, biochemical, biotinylated probe, 635/667 nm fluorescence (AID 1114); settings: higher = more signal;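 further: probe is biotin-labelled aShh protein from a stem cell growth factor screen; measures binding of labelled protein to compounds printed on the slide; score merges feature fluorescence at 667 nm with signal-to-noise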
[8] = small-molecule microarray binders of probe aNog, primary screen, biochemical, biotinylated probe, 635/667 nm fluorescence (AID 1115); settings: higher = more signal;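 further: probe is biotinylated aNog protein used at 0.15 µg/mL for 1 h at 4 C; z-score combines 667 nm fluorescence of each spot with its signal to noise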
[9] = target: Torsin-1A-interacting protein 1 (Homo sapiens) (UniProt Q5JTV8); test: LAP1 binders from COS7 cell lysate, primary screen, small-molecule microarray, 635/667 nm fluorescence (AID 1116); settings: COS7-hLAP1 lysate binding, 635 nm fluorescence, higher = more signal
[10] = target: Alpha-bungarotoxin (Bungarus multicinctus) (UniProt P60615); test: alpha-bungarotoxin binders on microarray, profiling panel, artefact control for SMM control protein annotation, biochemical, small-molecule microarray, Alexa647 label, 635/667 nm fluorescence (AID 1117); settings: alpha-BTX-A647 binding fluorescence, higher = more signal
Chain of Alpha-bungarotoxin (Bungarus multicinctus) (P60615 whole entry, looked up): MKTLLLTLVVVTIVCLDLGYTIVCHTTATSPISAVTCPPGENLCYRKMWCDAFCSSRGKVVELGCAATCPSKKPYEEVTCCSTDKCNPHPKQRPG

Chain of Left-right determination factor 2 (Homo sapiens) (O00292 whole entry, looked up): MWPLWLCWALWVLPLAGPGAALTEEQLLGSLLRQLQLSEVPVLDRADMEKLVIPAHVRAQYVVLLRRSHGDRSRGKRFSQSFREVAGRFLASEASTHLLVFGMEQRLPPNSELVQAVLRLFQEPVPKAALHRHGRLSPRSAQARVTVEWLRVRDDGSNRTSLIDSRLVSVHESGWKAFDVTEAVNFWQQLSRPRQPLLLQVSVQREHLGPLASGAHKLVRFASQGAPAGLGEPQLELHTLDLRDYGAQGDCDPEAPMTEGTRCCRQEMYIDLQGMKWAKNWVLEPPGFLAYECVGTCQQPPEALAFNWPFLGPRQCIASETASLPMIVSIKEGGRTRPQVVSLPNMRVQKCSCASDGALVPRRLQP
Chain of Torsin-1A-interacting protein 1 (Homo sapiens) (Q5JTV8 whole entry, looked up): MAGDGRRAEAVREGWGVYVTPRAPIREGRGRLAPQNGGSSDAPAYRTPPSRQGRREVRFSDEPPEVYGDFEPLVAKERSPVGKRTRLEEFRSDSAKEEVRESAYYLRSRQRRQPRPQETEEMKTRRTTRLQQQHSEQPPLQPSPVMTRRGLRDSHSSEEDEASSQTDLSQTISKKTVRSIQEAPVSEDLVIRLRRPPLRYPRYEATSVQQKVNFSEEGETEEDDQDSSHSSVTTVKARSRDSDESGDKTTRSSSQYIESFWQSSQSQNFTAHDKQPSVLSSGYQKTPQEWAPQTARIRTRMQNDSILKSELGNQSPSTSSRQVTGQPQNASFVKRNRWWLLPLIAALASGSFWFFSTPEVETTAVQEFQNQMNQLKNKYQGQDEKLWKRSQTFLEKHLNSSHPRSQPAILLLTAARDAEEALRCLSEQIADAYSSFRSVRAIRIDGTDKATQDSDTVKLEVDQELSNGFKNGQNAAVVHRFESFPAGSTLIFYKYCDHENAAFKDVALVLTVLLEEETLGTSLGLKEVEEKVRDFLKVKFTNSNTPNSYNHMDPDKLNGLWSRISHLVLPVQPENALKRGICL

| SMILES | composite z-score [1] | z-score [2] | composite z-score [3] | composite z-score [4] | composite z-score [5] | composite z-score [6] | composite z-score [7] | composite z-score [8] | composite z-score [9] | composite z-score [10] |
| --- | --- | --- | --- | --- | --- | --- | --- | --- | --- | --- |
| CC(C)(C)OC(=O)CC[C@@]1(C(=O)NCC(O)CO)N=C(c2ccc(OCCCO)cc2)O[C@@H]1c1ccccc1N=[N+]=[N-] (stereo not given in full) | 1.47 | 0.0173 | -0.586 | 1.67 | 0.414 | 0.0279 | 0.13 | 1.71 | 2.29 | 1.6 |
| COC(=O)[C@@]1(Cc2ccc(OC)cc2)[C@H]2c3cc(C(=O)N4CCCC4)n(Cc4ccsc4Br)c3C[C@H]2CN1C(=O)c1ccccc1 | 1.27 | -3.66 | -0.857 | 1.1 | 0.696 | -0.0944 | -0.237 | 1.48 | 0.254 | 0.218 |
| CC(C)(C)OC(=O)CC[C@@]1(C(=O)NCCN2CCOCC2)N=C(c2ccc(OCCCO)cc2)O[C@@H]1c1ccccc1N=[N+]=[N-] | 1.32 | -0.291 | 0.609 | 0.147 | 0.0196 | 0.108 | 0.171 | 0.991 | 0.694 | 0.783 |
| O=C1O[C@@H](c2ccccc2)[C@@H](c2ccccc2)N2[C@@H](c3ccccc3OCCO)[C@]3(C(=O)Nc4ccc(C#CC5=CCCCC5)cc43)[C@@H](C(=O)Nc3nc4ccccc4s3)[C@H]12 | 1.4 | -2.52 | 0.501 | 1.32 | 0.337 | -0.0084 | 0.356 | -0.167 | 0.705 | 1.32 |
| C[C@@H]1ON(c2cccc(C(=O)OC(C)(C)C)c2)[C@H](c2ccc(Br)cc2)[C@H]1C(=O)N1C(=O)OC[C@H]1Cc1ccccc1 | 1.16 | -1 | 0.552 | 0.702 | -0.367 | 0.667 | 0.0756 | 1.09 | 2.7 | 0.518 |
| CCC(CC)C(O)C1C=CC2C(=O)N(C)C(=O)C2N1Nc1ccccc1 (stereo not given) | 0.948 | 0.347 | -0.054 | 1.44 | 0.463 | -0.0863 | 0.128 | 1.09 | 1.64 | 1.04 |
| [N-]=[N+]=NCc1ccccc1[C@@H]1OC(c2ccc(OCCCO)cc2)=N[C@]1(Cc1ccccc1N=[N+]=[N-])C(=O)N1CCOCC1 | 0.841 | -1.56 | 0.404 | 1.97 | 0.995 | 0.334 | 0.686 | 2.35 | 1.44 | 1.82 |
| C=CCOC(=O)[C@@H]1[C@H]2C(=O)O[C@H](c3ccccc3)[C@H](c3ccccc3)N2[C@H](c2ccc(OCCOC(=O)[C@@H]3C[C@@H]4C(=O)N[C@@H](Cc5ccccc5)C(=O)N4[C@@H]3c3ccc(O)cc3)cc2)[C@@]12C(=O)Nc1ccc(I)cc12 | 1.38 | -0.726 | 0.56 | 0.75 | 0.299 | -0.0981 | 0.178 | -0.0784 | -0.289 | 1.02 |
| CN1C(=O)C2C=CC(C(O)c3ccc(I)cc3)N(N3CCCCC3)C2C1=O (stereo not given) | 1.43 | -0.435 | 0.0759 | 1.64 | 0.219 | 0.0599 | 0.184 | 1.34 | 1.19 | 1.22 |
| O=C1NC(=O)C2C1C=CC(C(O)c1ccccc1)N2Nc1ccc(Cl)cc1Cl (stereo not given) | 1.39 | -1.25 | 0.628 | 2.13 | 1.09 | 0.17 | 0.412 | 1.44 | 1.98 | 1.55 |
| CCOC(=O)C[C@H]1[C@H](OC(=O)Cc2ccc3c(c2)OCO3)[C@@H](NC(=O)c2ccc(-c3ccccc3)cc2)c2cc(OCCCO)ccc2N1C(=O)Cc1ccc(OC)cc1 | 0.911 | -1.48 | 0.253 | 0.644 | 0.0039 | 0.0673 | 0.173 | 0.0804 | 0.521 | -0.256 |
| COc1ccc(C#Cc2ccc3c(c2)[C@]2(C(=O)N3)[C@H](c3ccccc3OCCO)N3[C@H](c4ccccc4)[C@H](c4ccccc4)OC(=O)[C@H]3[C@@H]2C(=O)O)cc1 | 1.42 | -2.87 | 0.186 | 1.22 | 1.05 | 0.0932 | 0.0037 | 1.52 | 1.77 | 1.67 |
| O=C(C1N=C(c2ccc(OCCCO)cc2)N(c2ccccc2)O1)N1CCOCC1 (stereo not given) | 1.37 | -2.11 | 0.677 | 1.29 | 0.335 | -0.0445 | 0.465 | -0.492 | 0.832 | 1.12 |
| C=CCOC(=O)[C@H]1[C@@H]2C(=O)O[C@@H](c3ccccc3)[C@@H](c3ccccc3)N2[C@@H](c2ccc(OCCOC(=O)[C@H]3C[C@H]4C(=O)N5CCC[C@H]5C(=O)N4[C@H]3c3ccc(O)cc3)cc2)[C@]12C(=O)Nc1ccc(I)cc12 | 1.48 | 0.56 | 1.52 | 1.22 | 1.41 | 0.547 | 2.8 | 2.82 | 2.74 | 2.81 |
| CCOC(=O)[C@H]1C/C=C/C[C@H](C(=O)OCC)C(=O)O[C@H]2[C@@H](OC)O[C@H](CO)[C@@H](OC(=O)Nc3ccc(C#N)cc3)[C@@H]2OC1=O | -0.324 | -3.6 | -0.0147 | 0.917 | 0.148 | -0.124 | 0.0062 | -0.113 | 1.63 | -0.253 |
| CCCCCC1=C2CNC(CCC)(C(=O)OC)C=C2C(C)C1=O (stereo not given) | 0.514 | -0.183 | -0.477 | 1.42 | 1.27 | -0.0125 | 0.811 | 1.66 | 0.997 | 0.334 |

| SMILES | composite z-score [1] | z-score [2] | composite z-score [3] | composite z-score [4] | composite z-score [5] | composite z-score [6] | composite z-score [7] | composite z-score [8] | composite z-score [9] | composite z-score [10] |
| --- | --- | --- | --- | --- | --- | --- | --- | --- | --- | --- |
| C=C(CCCC)C(=O)CC[C@H](OC(=O)c1cccnc1)c1ccccc1OCCO | -0.935 | -2.46 | -0.154 | -0.398 | -0.95 | -0.0758 | -0.102 | -0.136 | -0.0529 | -0.0583 |
| COCCOC(=O)N1C(=O)[C@@]2(c3cc(C#CCCO)ccc31)[C@H](C(=O)N1CCc3cc(OC)c(OC)cc3C1)[C@H]1C(=O)O[C@H](c3ccccc3)[C@H](c3ccccc3)N1[C@@H]2c1ccc(O)cc1 | 1.41 | -1.34 | 0.332 | 0.527 | 0.294 | -0.1 | 0.123 | 0.119 | 0.987 | 1.24 |
| COCCOC(=O)N1C(=O)[C@@]2(c3cc(C#Cc4ccc(OC)cc4)ccc31)[C@H](c1ccc(O)cc1)N1[C@H](c3ccccc3)[C@H](c3ccccc3)OC(=O)[C@H]1[C@@H]2C(=O)NC[C@H](O)c1ccccc1 | 1.44 | -2.2 | 0.598 | 1.18 | -0.209 | 0.0809 | 0.692 | -0.467 | 0.681 | 1.54 |
| CCc1oc(CC[C@@H](CO)NC(=O)NCCn2cc(C3(O)CCCCC3)nn2)c(C(=O)OC)c1C(=O)OC | 0.814 | 0.524 | 0.905 | -0.22 | -0.657 | 0.048 | 0.381 | -0.0645 | 0.946 | 0.336 |
| CN1C(=O)C2C=CC(C(O)C3CC=CCC3)N(NC(=O)OC(C)(C)C)C2C1=O (stereo not given) | 0.696 | -0.0017 | 0.46 | 2.3 | 0.785 | -0.0539 | -0.195 | 0.55 | 1.84 | 1.3 |
| Cc1ccc(S[C@]2(C(=O)NCCN3CCOCC3)CC(=O)N(Cc3ccccc3Cl)[C@@H]2c2ccc(CO)cc2)cc1 | 1.02 | -0.815 | -0.989 | -0.343 | 0.148 | -0.12 | -0.0035 | -0.339 | 0.733 | -0.146 |
| C=CC[C@]12N=C(c3ccc(OCCCO)cc3)O[C@H]1c1ccccc1N(Cc1ccccc1)C2=O | 0.0023 | -2.57 | 0.192 | -0.162 | 0.438 | 0.0032 | -0.0146 | 0.472 | 1.9 | 1.51 |
| CC(C)(C)OC(=O)CC[C@@]1(C(N)=O)N=C(c2ccc(OCCCO)cc2)O[C@@H]1c1ccccc1 | 1.38 | 0.14 | -0.289 | 0.31 | -0.216 | -0.0512 | -0.419 | -0.534 | 1.2 | 0.646 |
| COCCOC(=O)N1C(=O)[C@@]2(c3cc(C#CC4=CCCCC4)ccc31)[C@H](C(=O)N1CCc3cc(OC)c(OC)cc3C1)[C@H]1C(=O)O[C@H](c3ccccc3)[C@H](c3ccccc3)N1[C@@H]2c1ccc(OCCO)cc1 | 1.07 | -0.44 | 0.744 | 0.526 | 0.269 | 0.048 | -0.428 | 0.575 | 0.929 | 1.07 |
| CC(C)(C)OC(=O)CC[C@]1(C(=O)NCC(O)CO)COC(c2ccc(OCCCO)cc2)=N1 (stereo not given in full) | 1.31 | -0.105 | -0.455 | 1.5 | 0.834 | -0.0512 | 0.275 | 0.592 | 1.7 | 1.88 |
| C=C(CCCC)/C(=C/C[C@@H](OC(C)=O)c1ccccc1OCCO)c1cnc2ccccc2c1 | 0.75 | -2.25 | 0.157 | -0.0416 | -0.418 | -0.124 | -0.0977 | 0.369 | 0.44 | 0.157 |
| CCCC#C[Si](O[C@H](CC)c1cn([C@H](CO)Cc2ccccc2)nn1)(C(C)C)C(C)C | 1.08 | -0.256 | 0.728 | 0.486 | -0.0381 | 0.0597 | -0.0866 | 0.26 | 0.761 | 0.701 |
| [N-]=[N+]=Nc1ccccc1C[C@]1(C(N)=O)N=C(c2ccc(OCCCO)cc2)O[C@H]1c1ccccc1 | 1.43 | -0.947 | -0.932 | 1.59 | 0.0189 | -0.0721 | 0.0723 | -0.235 | 2.05 | 1.03 |
| CN1C(=O)C2C=CC(C(O)c3ccccc3)N(Nc3ccccc3)C2C1=O (stereo not given) | -0.265 | 0.773 | -1.52 | 0.253 | -0.143 | -0.0758 | -0.0813 | -0.448 | -0.454 | 0.201 |
| O=C1c2ccccc2[C@@]2(Cc3ccccc3N(CCN3CCOCC3)C2=O)[C@H](c2ccc(CO)cc2)N1Cc1ccccc1 | -0.22 | -0.446 | -0.976 | -0.211 | -0.11 | -0.128 | -0.0709 | -0.5 | 1.01 | 0.175 |
| C=CCNC(=O)[C@H]1[C@@H]2C(=O)O[C@@H](c3ccccc3)[C@@H](c3ccccc3)N2[C@@H](c2ccc(OCCO)cc2)[C@]12C(=O)N(C(=O)OCCOC)c1ccccc12 | 0.379 | -1.49 | 0.666 | 1.06 | 0.0523 | -0.14 | -0.0056 | -0.0681 | 0.985 | 1.66 |
